The structures appear in SMILES notation. Where “and” joins values, the source holds several entries; their conditions need not be identical. Equal values may be shown once. Values without a mark were called inactive. Results filed as inconclusive are left out. Calls of active or inactive are those of the source. Unless noted, the call rests on the fitted dose curve; in most records, active means well fitted curve in either direction with a large enough effect (not every such curve was filed as active); inconclusive means small, poorly fitted or top-dose-only effect, or another doubt; inactive means flat fitted curve, though single readings scatter.

The nature of test [1]: AP1 Signaling Pathway (AID 357). Further: on the % scale 0 is the no-effect control and ±100 the full control effect. The conditions noted are these: ME-180 AP-1-bla reporter, EGF-induced, beta-lactamase ratio, 5 h. An outline of the steps: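 AP-1-bla ME-180 cells with beta-lactamase reporter under AP-1 response element, stimulated with EC50 EGF; compounds titrated, 5 hours at 37 degrees Celsius. CCF4 read at 460/530 nm ratio; positive and negative modulators judged by AC50.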

A short description of test [2]: NFAT Signaling Pathway (AID 444).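 Further: carbachol stimulus at about its EC50 of 1 µM final; on the % scale 0 is the no-effect control and ±100 the full control effect.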 As to conditions: Jurkat NFAT-bla M1, carbachol, beta-lactamase ratio, 5 h. A digest of the protocol:
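Jurkat cells with NFAT-driven β-lactamase reporter and co-expressed M1 receptor, stimulated with carbachol (final 1 uM, ~EC50), compound titration, 5 h at 37 °C. CCF4 loaded 1 h at RT; 460/530 nm ratio gave %activity and AC50.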

Test [3] can be described thus: Stat Signaling Pathway (AID 446).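 Further: ME-180 cervical cancer cells given 40 pM IL-6 alongside compound; SIE-controlled beta-lactamase reporter measured as 460/530 nm FRET emission ratio; on the % scale 0 is the no-effect control and ±100 the full control effect.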 As to conditions: ME-180 (cervical carcinoma) SIE beta-lactamase reporter, IL-6 stimulated, 5 h. A digest of the protocol: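 Compound effects on IL-6-induced STAT reporter activity were measured in ME-180 cells. After overnight culture, cells were co-treated with 40 pM IL-6 for 5 hrs before beta-lactamase substrate loading at room temperature.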
In test [4] the target is Glucocorticoid receptor (Homo sapiens) (UniProt P04150). Put plainly: GR-GFP Redistribution (AID 450;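 active means compounds whose dose series gives a full or clear partial fitted curve of increased nuclear translocation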; further: potency means the concentration at half of the fitted maximal effect). As to conditions: U2OS GR-GFP nuclear translocation, laser cytometry, 2 h.
Chain of Glucocorticoid receptor (Homo sapiens) (P04150 whole entry, looked up, the tested form may be a part): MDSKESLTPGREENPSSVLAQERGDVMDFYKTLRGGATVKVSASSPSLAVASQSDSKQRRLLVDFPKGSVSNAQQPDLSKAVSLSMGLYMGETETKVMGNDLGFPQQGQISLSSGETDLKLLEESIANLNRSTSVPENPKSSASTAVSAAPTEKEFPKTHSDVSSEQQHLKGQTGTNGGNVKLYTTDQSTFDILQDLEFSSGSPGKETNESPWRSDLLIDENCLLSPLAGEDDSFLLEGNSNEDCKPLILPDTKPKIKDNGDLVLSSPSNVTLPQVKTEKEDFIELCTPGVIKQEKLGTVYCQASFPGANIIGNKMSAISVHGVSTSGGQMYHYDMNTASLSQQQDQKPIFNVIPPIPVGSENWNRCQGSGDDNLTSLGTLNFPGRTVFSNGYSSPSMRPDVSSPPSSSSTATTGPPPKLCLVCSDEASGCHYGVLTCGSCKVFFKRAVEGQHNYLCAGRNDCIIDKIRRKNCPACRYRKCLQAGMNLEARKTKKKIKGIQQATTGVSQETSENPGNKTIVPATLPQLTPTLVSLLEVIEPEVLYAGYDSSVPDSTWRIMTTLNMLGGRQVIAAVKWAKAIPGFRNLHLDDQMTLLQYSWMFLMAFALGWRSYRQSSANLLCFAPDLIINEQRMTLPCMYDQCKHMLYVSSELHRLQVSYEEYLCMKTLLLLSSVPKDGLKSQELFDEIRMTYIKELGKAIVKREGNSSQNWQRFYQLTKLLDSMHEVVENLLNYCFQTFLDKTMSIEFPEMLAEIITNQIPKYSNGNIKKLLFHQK
For test [5] the target is unchanged. Put plainly: GR-EFC Redistribution (AID 451; calls by dose curve; further: potency means the concentration at half of the fitted maximal effect). The conditions noted are these: CHO-K1 GR-EFC translocation, beta-gal luminescence, 2 h. An outline of the steps: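 CHO-K1 cells expressing nuclear EA and GR-ED fragments of b-gal; compounds titrated up to 46 uM final, 2 h at 37 C. GR nuclear translocation read as complemented b-gal luminescence after 1 h RT detection.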

Test [6] addresses Mitogen-activated protein kinase 10 (Mus musculus) (UniProt Q61831). Put plainly: JNK3 AlphaScreen Assay (AID 530).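 Further: kinase came from lysate of stimulated human HepG2 cells; signal reports phosphorylation of biotinylated GST-cJun 1-79 at Ser73 with 10 µM ATP; on the % scale 0 is the no-effect control and ±100 the full control effect.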 As to conditions: JNK3 lysate, c-Jun phosphorylation; series mostly up to 25.6 µM. A digest of the protocol:
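Activity was read by AlphaScreen after JNK3-containing HepG2 lysate (cytokine pre-activated) phosphorylated biotinylated GST-cJun with 10 uM ATP at room temperature. Phospho-Ser73 cJun antibody with Protein-A acceptor beads provided detection.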

The target in test [7] is Cytochrome P450 1A2 (Homo sapiens) (UniProt P05177). Put plainly: p450-cyp1a2 (AID 410; calls by dose curve; further: potency means the concentration at half of the fitted maximal effect;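 on activity change, negative = inhibition: -100% = full effect of reference inhibitor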). The conditions noted are these: recombinant CYP1A2, luciferin-ME demethylation, luminescence; series mostly up to 25.6 µM. A digest of the protocol: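 Luminescent demethylation readout: Luciferin-ME (100uM, equal to Km) turned over by 20nM CYP1A2 for 60 min at room temperature after NADPH regeneration addition, following 10 min compound preincubation. Normalization used 57 uM furafylline as full inhibition.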
Chain of Cytochrome P450 1A2 (Homo sapiens) (P05177 whole entry, looked up): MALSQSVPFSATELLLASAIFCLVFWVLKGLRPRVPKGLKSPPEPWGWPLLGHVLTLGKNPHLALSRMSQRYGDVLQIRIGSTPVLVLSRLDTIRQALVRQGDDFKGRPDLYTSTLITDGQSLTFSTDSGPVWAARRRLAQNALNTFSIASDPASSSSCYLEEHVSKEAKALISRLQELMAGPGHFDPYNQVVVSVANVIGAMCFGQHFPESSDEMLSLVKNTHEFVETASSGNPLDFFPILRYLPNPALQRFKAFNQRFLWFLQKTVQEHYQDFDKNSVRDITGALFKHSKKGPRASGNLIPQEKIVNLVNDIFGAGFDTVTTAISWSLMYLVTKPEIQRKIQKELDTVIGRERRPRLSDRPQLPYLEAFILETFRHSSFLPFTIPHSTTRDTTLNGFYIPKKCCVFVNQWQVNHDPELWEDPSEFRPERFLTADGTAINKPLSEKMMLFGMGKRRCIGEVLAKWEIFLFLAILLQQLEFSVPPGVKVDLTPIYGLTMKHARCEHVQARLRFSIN

Consider `Nc1cc(Cl)c(NC2=NCCN2)c(Cl)c1`, for which the figures for the activity change, negative = inhibition in test [1] (at 38 µM (top of the series)) and in test [2] (at 38 µM (top of the series)) were 2.68% and -7.69%, respectively. Also, the activity, negative = inhibition in test [3] (at 38 µM (top of the series)) is -3.42%. Also, the Potency in test [4] and in test [5] was over 46 µM in each case. Also, in test [6], the outcome was inactive.

As to `CCN1CCN(c2cc3c(cc2F)c(=O)c(C(=O)O)cn3C2CC2)CC1`, the activity change, negative = inhibition in test [1] (at 17.2 µM (top of the series)) is 4.63%; in test [2] (at 17.2 µM (top of the series)) it was 3.59%. The activity, negative = inhibition in test [3] (at 17.2 µM (top of the series)) is 20.5%. In addition, in test [4], the Potency was over 20.6 µM.

Regarding `C[C@@H]1C(=O)NC2=Nc3cccc(Cl)c3CN21`, the results for the activity change, negative = inhibition in test [1] (at 38 µM (top of the series)) and in test [2] (at 38 µM (top of the series)) were 9.37% and -0.581%, respectively. Further, the activity, negative = inhibition in test [3] (at 38 µM (top of the series)) is -15.9%. In addition, the Potency in test [4] and in test [5] was over 46 µM throughout.

For the compound `CCC(NC(C)C)C(O)c1ccc(O)c(O)c1` (centres undefined), the activity change, negative = inhibition is -6.11% in test [1] (at 17.2 µM (top of the series)) and 3% in test [2] (at 17.2 µM (top of the series)). The activity, negative = inhibition in test [3] (at 17.2 µM (top of the series)) was 1.25%.

Take `CC(=O)N(O)CCCCCNC(=O)CCC(=O)N(O)CCCCCNC(=O)CCC(=O)N(O)CCCCCN`: the activity change, negative = inhibition in test [1] (at 17.2 µM (top of the series)) is -6.04%. For the same compound, the Potency entry in test [7] was “inactive”. In addition, the activity, negative = inhibition in test [3] (at 17.2 µM (top of the series)) was 10.3%. Further, the Potency in test [4] and in test [5] was over 20.6 µM each time. For the same compound, in test [6], the call was inactive.

As to `CC(=O)OCC(=O)[C@@]1(O)CC[C@H]2[C@@H]3CCC4=CC(=O)C=C[C@]4(C)[C@H]3[C@@H](O)C[C@@]21C`, the activity change, negative = inhibition was 11.9% in test [1] (at 17.2 µM (top of the series)) and -6.54% in test [2] (at 17.2 µM (top of the series)). Besides, the activity, negative = inhibition in test [3] (at 17.2 µM (top of the series)) is -3.24%.

Take `NCCCC[C@H](N[C@@H](CCc1ccccc1)C(=O)O)C(=O)N1CCC[C@H]1C(=O)O`: the activity change, negative = inhibition in test [1] (at 17.2 µM (top of the series)) is 3.25%; in test [2] (at 17.2 µM (top of the series)), -2.99%. In test [3] (at 17.2 µM (top of the series)), the activity, negative = inhibition is 4.58%. The Potency in test [4] and in test [5] was over 20.6 µM each time. Moreover, the outcome in test [6] was inactive.

For the compound `CN1CCN(CCCN2c3ccccc3Sc3ccc(S(=O)(=O)N(C)C)cc32)CC1`, the activity change, negative = inhibition in test [1] (at 17.2 µM (top of the series)) was 16.8%. The Potency is 12.6 µM (active) in test [7], over 20.6 µM in test [4] and over 20.6 µM in test [5]. In test [6], the result was inactive.

Take `CCCCOc1ccc(C(=O)CCN2CCCCC2)cc1`: the activity change, negative = inhibition in test [1] (at 17.2 µM (top of the series)) was 18.2% and 12.3%. The Potency was 3.16 µM (active) in test [7], over 20.6 µM in test [4] and over 20.6 µM in test [5]. For the same compound, the activity, negative = inhibition in test [3] (at 17.2 µM (top of the series)) was -25% and -28.6%. For the same compound, the compound was called inactive in test [6].

Take `C[C@H]1[C@H](NC(=O)/C(=N/OC(C)(C)C(=O)O)c2csc(N)n2)C(=O)N1S(=O)(=O)O` (stereo in doubt): the activity change, negative = inhibition in test [1] (at 17.2 µM (top of the series)) is 1.44%; in test [2] (at 17.2 µM (top of the series)), 3.56%. In addition, the Potency entry in test [7] is “inactive”. Also, the Potency in test [4] and in test [5] was over 20.6 µM in each case. Moreover, the compound was called inactive in test [6].

Take `C[C@H]1C[C@H]2[C@@H]3CCC4=CC(=O)C=C[C@]4(C)[C@@]3(Cl)[C@@H](O)C[C@]2(C)[C@@]1(O)C(=O)CO`: the activity change, negative = inhibition in test [1] (at 17.2 µM (top of the series)) is -9.37%; in test [2] (at 17.2 µM (top of the series)) it was -6.95%.

Turning to `CCCC1O[C@@H]2C[C@H]3[C@@H]4CCC5=CC(=O)C=C[C@]5(C)[C@H]4[C@@H](O)C[C@]3(C)[C@]2(C(=O)CO)O1` (some centres undefined), the activity change, negative = inhibition in test [1] (at 17.2 µM (top of the series)) is 2.92%; in test [2] (at 17.2 µM (top of the series)) it was 23.6%.

The values above are taken from PubChem BioAssay (NCATS).
